PI4K2A block = PI4K2A (human) kinase inhibition; Q9BTU6; purified PI4K2A, ADP-Glo luminescence, 1 h; active compounds read low; activity change, negative = inhibition, % at 76.9 µM; hit rate 0.13% among 420,000; in the data active = activity change below about -50%; inconclusive = mostly about -30% to -49%;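 note: -100% = wells without enzyme as full effect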
Target sequence (Q9BTU6 whole entry, looked up): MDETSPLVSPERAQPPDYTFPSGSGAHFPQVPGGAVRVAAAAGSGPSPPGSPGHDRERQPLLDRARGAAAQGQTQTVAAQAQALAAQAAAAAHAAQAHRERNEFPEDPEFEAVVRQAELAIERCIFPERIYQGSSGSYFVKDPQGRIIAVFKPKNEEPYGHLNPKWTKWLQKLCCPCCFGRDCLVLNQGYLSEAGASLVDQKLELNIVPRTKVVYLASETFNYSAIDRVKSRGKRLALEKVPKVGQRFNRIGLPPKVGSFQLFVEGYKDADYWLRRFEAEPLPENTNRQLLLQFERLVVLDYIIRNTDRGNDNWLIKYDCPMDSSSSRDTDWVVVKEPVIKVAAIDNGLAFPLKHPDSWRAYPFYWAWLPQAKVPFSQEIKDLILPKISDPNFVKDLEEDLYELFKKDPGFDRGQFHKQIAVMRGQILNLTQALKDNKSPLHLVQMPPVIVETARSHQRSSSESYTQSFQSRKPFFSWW
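In this quantitative HTS, ADP production by PI4K2A was quantified luminescently after 1 h at ambient temperature; 100 microM adenosine served as plate-quality control.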
Six1-Eya2 inh = inhibitors of human Six1/Eya2 interaction | Q15475+O00167 | AlphaScreen GST-Six1/His-Eya2 binding, biochemical; active compounds read low | activity change, % (concentration not given with the values) | hit rate 0.56% among 360,000 | AID 651725
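Homogeneous AlphaScreen proximity assay pairing GST-Six1 with His-tagged Eya2 (added as 5X mix: 250 nM and 500 nM) in 50 mM Tris pH 8.0, 300 mM NaCl, 1 mM TCEP. Glutathione donor and nickel acceptor beads; 1 h, 37 °C, dark.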
Eya2 phos inh = Eya2 (human) phosphatase inhibition; recombinant Eya2, OMFP fluorescence dephosphorylation (OMFP is methylfluorescein phosphate); Potency, µM (titrated, usually from 76.9 µM), for the others: top-dose activity, negative = inhibition, usual class: inhibitors; hit rate 0.006% among 330,000; O00167; active = well fitted inhibition curve with a large enough effect; inconclusive = small, poorly fitted or top-dose-only effect, or effect the other way; note: potency is the fitted concentration of half-maximal effect
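Eya2 protein (added as 0.2 uM solution) was preincubated with compound for 10 min at ambient temperature in 50 mM HEPES pH 7.5, 50 mM NaCl, 5 uM MgCl2, 0.05% BSA, 1 mM DTT. OMFP (added at 50 uM) then reacted 10 min; fluorescence read at 485/525 nm.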
CtBP-E1A blk = inhibitors of CtBP/E1A interaction. hit rate 0.49% among 340,000. AlphaScreen GST-E1A/His-CtBP binding, 1536-well; active compounds read low. activity change, % (test concentration not listed). AID 651724
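GST-E1A and His-tagged CtBP (125 nM each as 5X stock) were preincubated with pin-transferred compound for 2 h at 37 °C in the dark, then glutathione donor and nickel acceptor beads were added for 1 h before AlphaScreen reading.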
CCT modulator = modulators of cytosolic chaperonin (CCT/TRiC) activity; hit rate 0.3% among 360,000; purified chaperonin ATPase assay, HTRF ADP detection, 30 min; activity change, % (concentration not given with the values), hits read low; in the data active = activity change below about -30%
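ATPase activity: ADP formed was measured by HTRF Transcreener (665/615 nm ratio) after 30 min at 37 deg C with 10 uM ATP. Compounds screened at one 76 uM concentration against 40 or 20 nM TRiC in Tris pH 7.4/KCl/MgCl2/DTT buffer.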
Starred values were filed as active, the others as inactive; u = inconclusive; x = not tested or not shown. An excerpt weighted towards active compounds, which were near 0.97% of everything screened. Cut-off read from the data, not from the text of the source, unless noted: active = activity change below about -65%; inconclusive = mostly about -30% to -63%; inactive = weaker than that. Unless noted, % is set by controls: 0 for no effect and ±100 for the full control effect.

SMILES	PI4K2A block	Six1-Eya2 inh	Eya2 phos inh	CtBP-E1A blk	CCT modulator
CCN(CC)c1ccc(NC(=O)c2cnc3c(-c4ccccc4)c(C)nn3c2C)c(C)c1	0	x	x	x	x
COc1ccccc1NC(=O)c1sc2nc(-c3cc4cc(Cl)ccc4oc3=O)[nH]c(=O)c2c1C	-2	x	x	x	x
Cn1c(=O)c([N+](=O)[O-])c(NCc2ccccc2)c2ccccc21	2	-17	8%	-13	-56*
CCc1ccc(NC(=O)CSc2nc3c([nH]c4ccccc43)c(=O)n2C)cc1	-2	x	x	x	x
CCN(CC)c1ccc(/C=C(\C#N)c2ccccn2)cc1	-9	69	21%	26	1
N#C/C(=C\c1ccc(C(=O)O)cc1)c1ccccn1	-65*	-1	0%	2	2
O=C1Nc2cc(C(=O)N3CCN(c4ccccn4)CC3)ccc2S/C1=C\c1ccccc1	9	0	-6%	-2	-42*
O=S(=O)(c1ccc(C(F)(F)F)cc1)N1CCCN(c2ccc(C(F)(F)F)cn2)CC1	-1	21	16%	16	-34*
CCOc1ccc(CCNC(=O)c2cn(CC)c3ccc(S(=O)(=O)N4CCc5ccccc5C4)cc3c2=O)cc1OCC	-5	x	x	x	x
CC/C(=C\C(=O)c1ccncc1)Nc1ccc(O)cc1	-50*	-18	-1%	-13	-3
c1ccc(-c2nc(-c3ccccn3)nc(-c3ccccn3)n2)nc1	-5	u	11%	u	0
O=C(O)c1ccc(N/N=C/c2ccc3nccnc3c2)cc1	-55*	-25	-2%	-11	0
Cc1ccc(CN2CC(C(=O)Nc3ccc(C)c(S(=O)(=O)N4CCCCC4)c3)CC2=O)cc1 (configuration not stated)	0	-4	x	-6	-41*
Cc1ccc(Nc2ncnc(N)n2)cc1	-8	4	-2%	-6	-4
COc1cccc(C(=O)c2c[nH]c(C(=O)NCc3ccco3)c2)c1	0	-15	-13%	-2	-42*
Cc1ccc(-n2nc3c(=O)n(CC(=O)NCCc4ccc(Cl)cc4)nc(C)c3c2C)cc1	-1	2	2%	x	0
O=C1CSC(=S)N1/N=C/c1ccc2c(c1)OCCO2	3	-28	9%	-82*	-1
Cc1cn(C2OC(COC(=O)c3ccccc3)C(OC(=O)c3ccccc3)C2OC(=O)c2ccccc2)c(=O)[nH]c1=O (configuration not stated)	6	-9	-5%	-6	-1
OCC[C@H]1C[C@H](O)[C@@H](O)[C@]2(CCCO2)O1	-1	11	x	4	-65*
Cc1ccc(C(=O)N/N=C/C2=Cc3ccccc3OC2C)cc1 (configuration not stated)	3	-2	-2%	13	-1
COc1ccc(-c2csc(NC(=O)CS(=O)(=O)c3ccccc3)n2)c(OC)c1	-1	-11	x	2	1
CC(=O)c1ccc(-c2ccc(C(=O)Nc3nc(-c4ccccn4)cs3)o2)cc1	-19	-69*	-16%	-79*	1
C=CC(=O)N1CCCC(Nc2nc(Nc3ccc(N(C)C(=O)CC)cc3C)nc3nc[nH]c23)C1 (configuration not stated)	-3	-67*	5%	u	-1
COc1ccc(/C=C2/SC(=O)N(CCNC(=O)C3COc4ccccc4O3)C2=O)cc1 (configuration not stated)	5	-3	2%	7	3
CCN1C(=O)/C(=C\N(C)C)S/C1=N\S(=O)(=O)c1ccc(C)cc1	-1	10	1%	10	-45*
SMILES	PI4K2A block	Six1-Eya2 inh	Eya2 phos inh	CtBP-E1A blk	CCT modulator
CC(=O)NC(c1ccccc1)c1cc(Cl)c2cccnc2c1O (configuration not stated)	-10	-87*	-1%	-91*	-1
CCOc1cc(/C=N/NC(=O)CSc2cccc3cccnc23)ccc1O	-1	-66*	0%	-74*	5
Cc1ccc2nc(-c3ccc(O)c(O)c3)cn2c1	u	-9	-7%	-8	0
NC(=O)c1ccnc2c(O)cccc12	-19	x	5%	x	x
Cc1ccccc1OCC(=O)Nc1cccc(S(=O)(=O)NC2=NCCCCC2)c1	3	0	-13%	2	1
Cc1ccc(-c2csc3nc4c5ccccc5c(NCCCN(C)C)nn4c(=O)c23)cc1	0	-67*	-4%	u	3

Screens as filed in PubChem BioAssay.
